Test results: PMC7862700, “An all-to-all approach to the identification of sequence-specific readers for epigenetic DNA modifications on cytosine”

Experiments:
Assay in all cases: DAPPL (digital affinity profiling via proximity ligation, sequencing); 10 mM Tris-HCl pH 7.5, 50 mM NaCl, 1 mM DTT, 4% glycerol, room temperature, 30 min; GST-TFs on glutathione beads, 16-mer random dsDNA library, 0.1% formaldehyde crosslink after washing; high values mean tight binding
FEV = target: T1, FEV (Homo sapiens, UniProt Q99581 1-238); conditions: protein: recombinant; tags: N-terminal GST; dsDNA, one strand shown
T1 sequence: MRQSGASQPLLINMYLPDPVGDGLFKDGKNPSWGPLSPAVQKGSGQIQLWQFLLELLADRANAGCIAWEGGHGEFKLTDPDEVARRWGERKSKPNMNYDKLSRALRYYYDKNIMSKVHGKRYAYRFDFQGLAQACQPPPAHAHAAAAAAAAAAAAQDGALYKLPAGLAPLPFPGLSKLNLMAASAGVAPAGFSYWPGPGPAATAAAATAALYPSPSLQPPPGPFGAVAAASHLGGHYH
Outline: (§1)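 Each value of binding signal is a hexamer's read frequency for a factor divided by the same hexamer's frequency in the tag-only sample. Barcoded, bead-captured GST fusions of human transcription factors made in yeast were pooled with that sample and incubated with 200 nmole of a random double-stranded 16-mer DNA library in Tris/NaCl/DTT/glycerol buffer at room temperature for 30 min. Washing, 0.1% formaldehyde crosslinking, proximity ligation, PCR and Illumina NextSeq500 sequencing followed.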

ETV5 = ETV5 (Homo sapiens, UniProt P41161 1-510); conditions: protein: recombinant; tags: N-terminal GST; dsDNA, one strand shown
Outline: as §1

HSF1 = HSF1 (Homo sapiens, UniProt Q00613 1-529); conditions: protein: recombinant; tags: N-terminal GST; chain copies: 3; dsDNA, one strand shown
Outline: as §1

SPIC = target: T2, SPIC (Homo sapiens, UniProt Q8N5J4 1-248); conditions: protein: recombinant; tags: N-terminal GST; dsDNA, one strand shown
T2 sequence: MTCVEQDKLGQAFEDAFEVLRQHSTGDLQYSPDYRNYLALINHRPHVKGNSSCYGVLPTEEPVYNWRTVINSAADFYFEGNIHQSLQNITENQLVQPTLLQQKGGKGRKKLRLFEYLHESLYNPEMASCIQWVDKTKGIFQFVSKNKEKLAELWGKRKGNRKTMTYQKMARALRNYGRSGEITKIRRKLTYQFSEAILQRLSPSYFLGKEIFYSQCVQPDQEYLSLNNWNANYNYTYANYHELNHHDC
Outline: as §1

ELF4 = ELF4 (Homo sapiens, UniProt Q99607 1-663); conditions: protein: recombinant; tags: N-terminal GST; dsDNA, one strand shown
Outline: as §1

ELK4 = target: T3, ELK4 (Homo sapiens, UniProt P28324-2 1-405); conditions: protein: recombinant; tags: N-terminal GST; dsDNA, one strand shown
T3 sequence: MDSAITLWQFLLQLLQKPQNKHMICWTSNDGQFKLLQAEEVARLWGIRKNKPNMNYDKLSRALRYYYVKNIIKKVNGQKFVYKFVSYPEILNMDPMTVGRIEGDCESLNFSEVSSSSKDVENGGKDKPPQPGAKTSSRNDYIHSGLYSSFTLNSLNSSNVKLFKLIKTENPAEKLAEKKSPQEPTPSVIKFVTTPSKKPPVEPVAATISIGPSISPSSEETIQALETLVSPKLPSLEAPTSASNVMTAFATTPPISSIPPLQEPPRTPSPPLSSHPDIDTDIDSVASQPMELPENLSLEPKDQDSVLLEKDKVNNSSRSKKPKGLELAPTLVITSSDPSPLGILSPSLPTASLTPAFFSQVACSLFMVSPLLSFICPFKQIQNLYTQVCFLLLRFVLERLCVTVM
Outline: as §1

ETV2 = target: T4, ETV2 (Homo sapiens, UniProt O00321 1-342); conditions: protein: recombinant; tags: N-terminal GST; dsDNA, one strand shown
T4 sequence: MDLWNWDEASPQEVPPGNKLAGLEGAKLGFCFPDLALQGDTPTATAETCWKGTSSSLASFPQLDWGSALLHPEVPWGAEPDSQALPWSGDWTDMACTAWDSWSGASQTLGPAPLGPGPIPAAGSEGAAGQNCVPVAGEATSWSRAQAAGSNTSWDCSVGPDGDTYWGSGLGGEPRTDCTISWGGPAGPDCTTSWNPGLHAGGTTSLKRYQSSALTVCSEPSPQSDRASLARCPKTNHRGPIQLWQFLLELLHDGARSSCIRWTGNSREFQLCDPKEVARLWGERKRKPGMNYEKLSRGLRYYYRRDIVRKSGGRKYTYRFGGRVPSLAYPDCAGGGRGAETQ
Outline: as §1

ELF3 = target: T5, ELF3 (Homo sapiens, UniProt P78545 1-371); conditions: protein: recombinant; tags: N-terminal GST; dsDNA, one strand shown
T5 sequence: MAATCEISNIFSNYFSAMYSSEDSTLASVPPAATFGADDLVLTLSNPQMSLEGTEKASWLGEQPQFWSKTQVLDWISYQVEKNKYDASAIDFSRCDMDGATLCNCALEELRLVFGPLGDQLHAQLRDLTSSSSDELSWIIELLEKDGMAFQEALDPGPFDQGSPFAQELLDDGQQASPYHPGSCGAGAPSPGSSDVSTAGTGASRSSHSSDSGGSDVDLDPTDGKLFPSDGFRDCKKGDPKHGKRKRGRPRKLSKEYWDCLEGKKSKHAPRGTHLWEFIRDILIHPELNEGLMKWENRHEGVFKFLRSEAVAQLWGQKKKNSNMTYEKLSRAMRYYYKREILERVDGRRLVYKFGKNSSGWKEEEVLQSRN
Outline: as §1

CRX = CRX (Homo sapiens, UniProt O43186 1-299); conditions: protein: recombinant; tags: N-terminal GST; dsDNA, one strand shown
Outline: as §1

ETV1 = ETV1 (Homo sapiens, UniProt P50549 1-477); conditions: protein: recombinant; tags: N-terminal GST; dsDNA, one strand shown
Outline: as §1

ERF = target: T6, ERF (Homo sapiens, UniProt P50548 1-548); conditions: protein: recombinant; tags: N-terminal GST; dsDNA, one strand shown
T6 sequence: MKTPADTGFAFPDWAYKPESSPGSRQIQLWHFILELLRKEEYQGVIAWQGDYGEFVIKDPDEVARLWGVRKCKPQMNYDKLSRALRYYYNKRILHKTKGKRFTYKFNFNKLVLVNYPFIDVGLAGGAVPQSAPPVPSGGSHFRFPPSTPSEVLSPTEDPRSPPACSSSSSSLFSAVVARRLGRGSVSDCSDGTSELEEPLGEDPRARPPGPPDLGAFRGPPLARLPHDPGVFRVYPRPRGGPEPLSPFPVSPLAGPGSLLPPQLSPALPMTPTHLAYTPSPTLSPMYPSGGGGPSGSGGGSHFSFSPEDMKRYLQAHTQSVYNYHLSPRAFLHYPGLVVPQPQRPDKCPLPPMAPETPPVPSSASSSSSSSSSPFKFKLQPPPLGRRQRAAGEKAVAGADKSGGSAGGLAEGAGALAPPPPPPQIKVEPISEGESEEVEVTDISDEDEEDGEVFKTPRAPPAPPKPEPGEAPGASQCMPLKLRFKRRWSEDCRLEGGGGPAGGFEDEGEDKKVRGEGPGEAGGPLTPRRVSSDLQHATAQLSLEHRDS
Outline: as §1

ETV3L = target: T7, ETV3L (Homo sapiens, UniProt Q6ZN32 1-361); conditions: protein: recombinant; tags: N-terminal GST; dsDNA, one strand shown
T7 sequence: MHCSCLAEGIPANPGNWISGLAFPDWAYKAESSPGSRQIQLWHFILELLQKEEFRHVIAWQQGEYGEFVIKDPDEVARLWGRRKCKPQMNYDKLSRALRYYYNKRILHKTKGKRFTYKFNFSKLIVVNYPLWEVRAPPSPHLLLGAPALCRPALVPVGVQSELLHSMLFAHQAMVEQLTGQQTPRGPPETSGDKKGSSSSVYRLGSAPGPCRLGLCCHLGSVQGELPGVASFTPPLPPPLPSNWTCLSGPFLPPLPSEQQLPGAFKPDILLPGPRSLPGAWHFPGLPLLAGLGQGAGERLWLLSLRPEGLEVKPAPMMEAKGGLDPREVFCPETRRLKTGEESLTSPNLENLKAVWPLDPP
Outline: as §1

ETS2 = target: T8, ETS2 (Homo sapiens, UniProt P15036 1-469); conditions: protein: recombinant; tags: N-terminal GST; dsDNA, one strand shown
T8 sequence: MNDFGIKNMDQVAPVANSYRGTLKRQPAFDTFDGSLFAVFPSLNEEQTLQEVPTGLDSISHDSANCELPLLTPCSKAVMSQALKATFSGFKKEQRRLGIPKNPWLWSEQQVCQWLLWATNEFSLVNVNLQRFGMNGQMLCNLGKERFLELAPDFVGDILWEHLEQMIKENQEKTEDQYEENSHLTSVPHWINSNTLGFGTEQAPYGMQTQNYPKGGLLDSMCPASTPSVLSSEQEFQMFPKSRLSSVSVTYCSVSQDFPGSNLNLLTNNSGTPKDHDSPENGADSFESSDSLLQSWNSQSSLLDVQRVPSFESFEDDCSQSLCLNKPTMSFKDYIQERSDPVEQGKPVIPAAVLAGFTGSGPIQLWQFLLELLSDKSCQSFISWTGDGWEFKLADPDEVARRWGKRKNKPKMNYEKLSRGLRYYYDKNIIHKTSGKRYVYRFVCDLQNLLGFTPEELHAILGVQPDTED
Outline: as §1

SPDEF = target: T9, SPDEF (Homo sapiens, UniProt O95238 1-335); conditions: protein: recombinant; tags: N-terminal GST; dsDNA, one strand shown
T9 sequence: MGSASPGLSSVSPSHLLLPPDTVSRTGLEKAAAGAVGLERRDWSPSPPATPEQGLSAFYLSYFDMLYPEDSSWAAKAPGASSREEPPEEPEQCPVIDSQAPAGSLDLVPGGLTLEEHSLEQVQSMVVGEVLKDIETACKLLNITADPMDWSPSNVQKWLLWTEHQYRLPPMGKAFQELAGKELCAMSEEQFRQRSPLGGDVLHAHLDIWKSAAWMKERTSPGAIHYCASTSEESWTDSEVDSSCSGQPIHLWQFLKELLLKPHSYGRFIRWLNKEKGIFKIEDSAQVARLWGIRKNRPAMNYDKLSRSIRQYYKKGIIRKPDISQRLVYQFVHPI
Outline: as §1

ETV7 = target: T10, ETV7 (Homo sapiens, UniProt Q9Y603 1-341); conditions: protein: recombinant; tags: N-terminal GST; dsDNA, one strand shown
T10 sequence: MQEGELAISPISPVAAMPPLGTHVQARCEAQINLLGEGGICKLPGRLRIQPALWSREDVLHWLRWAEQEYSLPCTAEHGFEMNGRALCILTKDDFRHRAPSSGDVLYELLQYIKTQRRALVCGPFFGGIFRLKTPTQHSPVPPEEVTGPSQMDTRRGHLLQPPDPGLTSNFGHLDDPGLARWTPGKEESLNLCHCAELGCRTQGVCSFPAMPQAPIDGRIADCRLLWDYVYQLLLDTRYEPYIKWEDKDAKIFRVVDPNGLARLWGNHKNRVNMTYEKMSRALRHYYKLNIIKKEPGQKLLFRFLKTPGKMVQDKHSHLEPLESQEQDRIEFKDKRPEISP
Outline: as §1

ELF5 = target: T11, ELF5 (Homo sapiens, UniProt Q9UKW6-2 1-255); conditions: protein: recombinant; tags: N-terminal GST; dsDNA, one strand shown
T11 sequence: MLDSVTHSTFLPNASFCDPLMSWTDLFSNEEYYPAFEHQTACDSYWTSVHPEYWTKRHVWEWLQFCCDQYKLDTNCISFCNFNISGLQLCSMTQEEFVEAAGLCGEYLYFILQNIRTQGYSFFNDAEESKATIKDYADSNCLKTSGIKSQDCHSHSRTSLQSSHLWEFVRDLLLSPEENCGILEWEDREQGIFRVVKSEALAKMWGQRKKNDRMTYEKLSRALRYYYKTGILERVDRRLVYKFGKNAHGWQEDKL
Outline: as §1

ETV3 = target: T12, ETV3 (Homo sapiens, UniProt P41162-2 1-143); conditions: protein: recombinant; tags: N-terminal GST; dsDNA, one strand shown
T12 sequence: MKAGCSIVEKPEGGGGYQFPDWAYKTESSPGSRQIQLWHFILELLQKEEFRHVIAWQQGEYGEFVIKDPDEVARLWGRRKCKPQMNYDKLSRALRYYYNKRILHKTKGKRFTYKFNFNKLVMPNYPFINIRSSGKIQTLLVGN
Outline: as §1

ETV6 = ETV6 (Homo sapiens, UniProt P41212 1-452); conditions: protein: recombinant; tags: N-terminal GST; dsDNA, one strand shown
Outline: as §1

Chain of ETV1 (P50549 whole entry): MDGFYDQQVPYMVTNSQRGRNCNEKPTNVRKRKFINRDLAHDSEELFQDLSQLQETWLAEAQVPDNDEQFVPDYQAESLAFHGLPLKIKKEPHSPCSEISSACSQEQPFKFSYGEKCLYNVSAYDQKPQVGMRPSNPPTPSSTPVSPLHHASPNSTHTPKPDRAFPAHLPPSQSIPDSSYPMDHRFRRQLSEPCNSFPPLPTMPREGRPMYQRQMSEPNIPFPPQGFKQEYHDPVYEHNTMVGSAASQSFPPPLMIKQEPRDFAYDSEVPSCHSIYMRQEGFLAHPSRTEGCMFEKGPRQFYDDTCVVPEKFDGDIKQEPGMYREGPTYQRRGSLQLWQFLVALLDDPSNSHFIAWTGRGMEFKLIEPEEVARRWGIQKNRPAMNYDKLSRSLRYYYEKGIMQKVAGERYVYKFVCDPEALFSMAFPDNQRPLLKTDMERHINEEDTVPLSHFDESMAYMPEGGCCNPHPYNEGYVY
Chain of ETV5 (P41161 whole entry): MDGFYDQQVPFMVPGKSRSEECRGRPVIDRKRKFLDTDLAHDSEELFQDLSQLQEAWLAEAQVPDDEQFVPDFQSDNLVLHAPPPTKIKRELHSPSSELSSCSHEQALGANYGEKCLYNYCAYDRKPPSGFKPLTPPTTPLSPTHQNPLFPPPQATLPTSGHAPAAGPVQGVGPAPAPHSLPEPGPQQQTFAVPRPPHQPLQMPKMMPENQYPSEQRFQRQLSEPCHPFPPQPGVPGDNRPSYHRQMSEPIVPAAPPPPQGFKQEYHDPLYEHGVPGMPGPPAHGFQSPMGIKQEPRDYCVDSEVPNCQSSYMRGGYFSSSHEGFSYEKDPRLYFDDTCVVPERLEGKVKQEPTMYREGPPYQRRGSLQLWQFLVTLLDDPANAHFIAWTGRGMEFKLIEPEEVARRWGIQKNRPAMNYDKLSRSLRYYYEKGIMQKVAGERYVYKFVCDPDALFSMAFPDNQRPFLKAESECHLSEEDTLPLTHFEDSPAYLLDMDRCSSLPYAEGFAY
Chain of CRX (O43186 whole entry): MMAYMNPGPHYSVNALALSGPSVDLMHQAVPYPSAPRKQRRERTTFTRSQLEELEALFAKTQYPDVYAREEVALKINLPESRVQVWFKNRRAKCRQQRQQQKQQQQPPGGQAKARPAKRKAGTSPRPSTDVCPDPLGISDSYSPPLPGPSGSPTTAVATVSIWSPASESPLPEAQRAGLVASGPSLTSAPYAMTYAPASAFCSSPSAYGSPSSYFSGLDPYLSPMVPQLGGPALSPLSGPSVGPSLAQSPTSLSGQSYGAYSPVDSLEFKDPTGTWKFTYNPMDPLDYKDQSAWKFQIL
Chain of ETV6 (P41212 whole entry): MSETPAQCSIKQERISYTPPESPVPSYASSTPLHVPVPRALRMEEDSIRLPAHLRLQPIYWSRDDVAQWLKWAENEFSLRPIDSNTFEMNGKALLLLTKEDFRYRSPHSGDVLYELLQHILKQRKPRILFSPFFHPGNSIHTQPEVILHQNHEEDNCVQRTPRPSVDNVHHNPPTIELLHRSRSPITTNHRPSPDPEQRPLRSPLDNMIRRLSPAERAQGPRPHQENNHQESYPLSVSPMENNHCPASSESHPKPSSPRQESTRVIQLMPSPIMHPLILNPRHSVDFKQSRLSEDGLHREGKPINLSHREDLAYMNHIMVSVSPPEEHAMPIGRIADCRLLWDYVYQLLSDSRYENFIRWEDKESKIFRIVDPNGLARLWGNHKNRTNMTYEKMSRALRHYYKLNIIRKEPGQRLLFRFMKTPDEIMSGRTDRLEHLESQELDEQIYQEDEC
Chain of HSF1 (Q00613 whole entry): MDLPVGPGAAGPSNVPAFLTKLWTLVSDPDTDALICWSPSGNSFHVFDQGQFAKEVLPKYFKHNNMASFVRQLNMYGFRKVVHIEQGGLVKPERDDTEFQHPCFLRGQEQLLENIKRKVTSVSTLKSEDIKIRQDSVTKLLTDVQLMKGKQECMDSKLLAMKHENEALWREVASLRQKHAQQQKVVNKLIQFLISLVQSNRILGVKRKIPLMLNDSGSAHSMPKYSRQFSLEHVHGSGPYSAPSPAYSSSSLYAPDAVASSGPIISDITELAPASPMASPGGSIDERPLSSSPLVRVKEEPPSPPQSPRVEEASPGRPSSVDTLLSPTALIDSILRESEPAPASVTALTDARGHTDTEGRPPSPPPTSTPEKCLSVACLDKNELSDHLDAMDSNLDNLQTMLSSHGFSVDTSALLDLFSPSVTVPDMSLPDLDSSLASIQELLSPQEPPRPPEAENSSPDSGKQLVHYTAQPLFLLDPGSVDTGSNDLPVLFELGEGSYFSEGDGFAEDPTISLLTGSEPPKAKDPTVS
Chain of ELF4 (Q99607 whole entry): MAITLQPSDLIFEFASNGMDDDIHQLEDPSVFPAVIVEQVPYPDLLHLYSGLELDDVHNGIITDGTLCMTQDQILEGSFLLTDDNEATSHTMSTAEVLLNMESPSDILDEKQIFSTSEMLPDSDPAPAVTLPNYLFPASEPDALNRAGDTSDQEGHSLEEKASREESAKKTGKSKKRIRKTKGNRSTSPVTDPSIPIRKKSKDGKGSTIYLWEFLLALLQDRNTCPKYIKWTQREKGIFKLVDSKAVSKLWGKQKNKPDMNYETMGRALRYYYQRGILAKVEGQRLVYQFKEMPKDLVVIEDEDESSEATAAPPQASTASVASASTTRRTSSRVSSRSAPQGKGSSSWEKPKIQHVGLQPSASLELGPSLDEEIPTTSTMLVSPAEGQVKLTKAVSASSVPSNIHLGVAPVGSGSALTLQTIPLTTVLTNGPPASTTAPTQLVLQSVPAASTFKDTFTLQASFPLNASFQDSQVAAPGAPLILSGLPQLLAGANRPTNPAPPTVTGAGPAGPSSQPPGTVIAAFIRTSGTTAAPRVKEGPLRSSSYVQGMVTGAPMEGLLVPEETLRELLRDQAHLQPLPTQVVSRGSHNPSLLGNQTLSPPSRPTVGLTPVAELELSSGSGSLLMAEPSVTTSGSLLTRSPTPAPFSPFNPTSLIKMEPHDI

## CTGCTG
FEV
  binding signal: 1.25 fold enrichment (6-mer frequency, TF over GST control)
ETV5
  binding signal: 1.25 fold enrichment (6-mer frequency, TF over GST control)
HSF1
  binding signal: 1.09 fold enrichment (6-mer frequency, TF over GST control)
SPIC
  binding signal: 1.47 fold enrichment (6-mer frequency, TF over GST control)
ELF4
  binding signal: 1.25 fold enrichment (6-mer frequency, TF over GST control)
ELK4
  binding signal: 1.27 fold enrichment (6-mer frequency, TF over GST control)
ETV2
  binding signal: 1.05 fold enrichment (6-mer frequency, TF over GST control)
ELF3
  binding signal: 1.13 fold enrichment (6-mer frequency, TF over GST control)
CRX
  binding signal: 1.01 fold enrichment (6-mer frequency, TF over GST control)
ETV1
  binding signal: 1.17 fold enrichment (6-mer frequency, TF over GST control)
ERF
  binding signal: 1.08 fold enrichment (6-mer frequency, TF over GST control)
ETV3L
  binding signal: 1.3 fold enrichment (6-mer frequency, TF over GST control)
ETS2
  binding signal: 1.36 fold enrichment (6-mer frequency, TF over GST control)
SPDEF
  binding signal: 1.26 fold enrichment (6-mer frequency, TF over GST control)
ETV7
  binding signal: 1.13 fold enrichment (6-mer frequency, TF over GST control)
ELF5
  binding signal: 1.27 fold enrichment (6-mer frequency, TF over GST control)
ETV3
  binding signal: 1.27 fold enrichment (6-mer frequency, TF over GST control)
ETV6
  binding signal: 1.22 fold enrichment (6-mer frequency, TF over GST control)
